Screening results from PubChem BioAssay.
In the library only some 9.2% were active in any assay of this set; here they are far more common.
FLuc modulator: firefly luciferase modulation, counter-screen for miR-21 project; purified FLuc, Km substrates, luminescence inhibition; Potency, µM (doses to about 57.5 µM), inactives show top-dose activity change, negative = inhibition, hits mostly inhibitors; hit rate 6.9% among 360,000; P08659;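 note: plate controls were vehicle for no effect and reference inhibitor for full effect; nearly all actives have a fitted effect of over 55% in size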
Target sequence (P08659 whole entry, looked up): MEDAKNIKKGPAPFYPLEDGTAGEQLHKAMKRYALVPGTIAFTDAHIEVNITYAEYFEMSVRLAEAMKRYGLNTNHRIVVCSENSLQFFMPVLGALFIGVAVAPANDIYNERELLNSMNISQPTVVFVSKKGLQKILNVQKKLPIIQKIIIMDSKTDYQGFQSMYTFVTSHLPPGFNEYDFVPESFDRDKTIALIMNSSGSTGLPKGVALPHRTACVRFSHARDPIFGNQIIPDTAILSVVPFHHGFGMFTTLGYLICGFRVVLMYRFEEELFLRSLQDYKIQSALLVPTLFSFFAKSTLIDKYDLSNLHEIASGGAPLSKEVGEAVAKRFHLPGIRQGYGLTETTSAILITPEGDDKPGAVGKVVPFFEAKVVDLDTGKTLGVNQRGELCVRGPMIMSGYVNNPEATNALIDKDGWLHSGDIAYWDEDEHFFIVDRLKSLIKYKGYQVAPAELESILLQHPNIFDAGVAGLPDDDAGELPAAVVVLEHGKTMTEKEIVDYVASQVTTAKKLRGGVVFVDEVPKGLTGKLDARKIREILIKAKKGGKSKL
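Purified P. pyralis luciferase, 10 nM final, with Km-level 10 uM D-luciferin and 10 uM ATP in 50 mM Tris acetate pH 7.5, 10 mM Mg acetate, 0.01% Tween-20, 0.05% BSA; 6-point qHTS titration about 60 µM downward; luminescence read.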
NPC1 promoter act: activators of NPC1 promoter; Huh7 NPC1 promoter luciferase reporter, 24 h; Potency, µM (titrated, usually from 9.22 µM), for the others: top-dose activation, usual class: activators; hit rate 2.4% among 320,000; note: % of control where 0% means no effect; nearly all actives have a fitted effect of over 60% in size
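Huh7 cells stably carrying NPC1 promoter–luciferase, plated in Opti-MEM with 10% FBS for 2 h, were exposed to compound in DMSO for 24 h at 37 °C; luciferase reagent was added for 10 min and luminescence read.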
SMN2 splice up: SMN2 splice variant enhancement; HEK293 SMN2-luciferase splicing reporter, luminescence, 30-36 h; Potency, µM (doses to about 46.1 µM), inactives show top-dose activity change, positive = activation, actives largely listed as activators; hit rate 2.8% among 210,000; AID 1458; note: % of control where 0% means no effect; nearly all actives have a fitted effect of over 55% in size
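HEK293 cells carry an SMN2 […]–luciferase reporter in which exon 7 inclusion puts luciferase in frame. Cells were plated 10-12 h before compound addition, then incubated 30-36 h at 37C. ONE-Glo luminescence was read; sodium butyrate at 4.5 mM final served as control.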
ELG1 genotox: inducers of genotoxicity in HEK293T ELG1-luciferase cells | HEK293T ELG1-luciferase reporter, luminescence, 16 h | Potency, µM (highest dose often 46 µM), for inactives: at the highest dose activity change, positive = activation, usual class: activators | hit rate 1.3% among 330,000; note: % of control where 0% means no effect; nearly all actives have a fitted effect of over 60% in size
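16 hr compound incubation (37 °C, 5% CO2) of HEK293T cells carrying luciferase-tagged ELG1; luciferase then measured by ONE-Glo luminescence after 30 min at RT.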
Rab9 prom act: Rab9 promoter activation. hit rate 2.8% among 320,000. AID 485297. Potency, µM (doses to about 9.22 µM), for inactives: top-dose activation, negative = inhibition, usual class: activators. Huh7 Rab9 promoter-luciferase reporter, luminescence, 24 h; note: % of control where 0% means no effect; nearly all actives have a fitted effect of over 60% in size
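Huh7 cells stably carrying Rab9 promoter–luciferase reporter, plated 1500 cells/well, compound added after 2 h and incubated 24 h at 37 °C; luciferase luminescence then read after 10 min with detection reagent.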
ELG1 DNA repair: ELG1-dependent DNA repair inhibition; HEK293T ELG1-luciferase reporter, luminescence, 16 h; DNA damage induced by 5-fluorouridine; Potency, µM (top dose mostly 46.1 µM), for the others: top-dose activity change, negative = inhibition, actives largely listed as inhibitors; hit rate 2.3% among 330,000; AID 504467; note: % is set by controls: 0 for no effect and ±100 for the full control effect; nearly all actives have a fitted effect of over 55% in size
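HEK293T cells expressing luciferase-tagged ELG1 (2,000/well) received 5-Fluorouridine plus compound or DMSO for 16 hr at 37 °C. Luciferase was read by ONE-Glo luminescence after 30 min at room temperature.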
* hit, by the source's call; [ ] = remark or other dose. Calls come from the whole dose curve; as a rule, active = well fitted curve in the direction sought with a large enough effect; inconclusive = small, poorly fitted or top-dose-only effect, or another doubt; inactive = no such curve, though single readings can be large; an effect the other way counts as inactive or inconclusive. Potency is the fitted concentration of half-maximal effect.

O=C(CN1CCc2ccccc2C1)Nc1ccccc1F was read as FLuc modulator 0.7%, NPC1 promoter act -0.3%, ELG1 genotox -2.0%, Rab9 prom act 2.1% and ELG1 DNA repair -7.2%.
Cc1ccc(-c2nc(-c3ccccc3)no2)cc1 was read as FLuc modulator 0.213µM*, NPC1 promoter act 1µM*, SMN2 splice up 7.7%, ELG1 genotox 0.651µM*, Rab9 prom act 1.26µM* and ELG1 DNA repair inconclusive.
O=C(COC(=O)c1ccc(O)cc1)c1ccc2c(c1)OCCO2 was read as FLuc modulator 1.2µM*, NPC1 promoter act 3.55µM*, ELG1 genotox 5.17µM*, Rab9 prom act 3.98µM* and ELG1 DNA repair inconclusive.
Screening Cn1cc(/C=C/C(=O)c2ccccc2)c2ccccc21 returned FLuc modulator 0.536µM*, NPC1 promoter act 1.58µM*, ELG1 genotox 1.83µM*, Rab9 prom act 1.26µM* and ELG1 DNA repair inconclusive.
`Cc1cccc(NCc2nc3ccccc3n2C)c1` gave FLuc modulator 23.9µM*, NPC1 promoter act inconclusive, SMN2 splice up inconclusive, ELG1 genotox 11.6µM*, Rab9 prom act 3.16µM* and ELG1 DNA repair inconclusive.
Screening CC1CCN(S(=O)(=O)c2ccc3c(c2)CCC(=O)N3CC(=O)Nc2cccc(C#N)c2)CC1 returned FLuc modulator -1.8%, NPC1 promoter act 8.1% and Rab9 prom act -5.1%.
Cc1cc(C)c2nc(C)cc(N/N=C/c3ccc(O)cc3)c2c1 was read as FLuc modulator 13.5µM*, NPC1 promoter act -20.2%, ELG1 genotox inconclusive, Rab9 prom act -4.6% and ELG1 DNA repair -14.3%.
`COc1ccc(C)cc1NC(=O)COC(=O)c1ccc2c(c1)OCCO2` gave FLuc modulator 4.5%, NPC1 promoter act 0.9%, ELG1 genotox 3.5%, Rab9 prom act -1.1% and ELG1 DNA repair 9.6%.
CN(Cc1ccccc1)C(=O)c1ccc2c(c1)OCCO2 was read as FLuc modulator -4.9%, NPC1 promoter act 1.1%, SMN2 splice up 7.2%, ELG1 genotox 4.2%, Rab9 prom act 4.2% and ELG1 DNA repair inconclusive.
For COc1ccc2c(c1OC)C(=O)N(c1ccc(F)cc1)C2 the results were FLuc modulator 8.49µM*, NPC1 promoter act 2µM*, ELG1 genotox inconclusive, Rab9 prom act 1.26µM* and ELG1 DNA repair inconclusive.
For Cc1c(C(=O)Nc2ccccn2)oc2c(Cl)cccc12 the results were FLuc modulator inconclusive, NPC1 promoter act 5.0%, ELG1 genotox 5.17µM*, Rab9 prom act 12.7% and ELG1 DNA repair inconclusive.
CCOc1ccc(CNC(=O)C2CCN(c3nc4ccccc4nc3C(F)(F)F)CC2)cc1OC was read as FLuc modulator -1.6%.
O=C(Nc1ccc(Cl)cc1F)c1ccccc1Br was read as FLuc modulator 10.7µM*, NPC1 promoter act 1.78µM*, SMN2 splice up 11.2µM*, ELG1 genotox inconclusive, Rab9 prom act 2.24µM* and ELG1 DNA repair inconclusive.
`CC(C)CN(C(=O)COC(=O)CNC(=O)c1sc2ccccc2c1Cl)C1CCS(=O)(=O)C1` (stereo not drawn) gave FLuc modulator 12µM*, NPC1 promoter act -1.5%, ELG1 genotox 1.7%, Rab9 prom act -6.0% and ELG1 DNA repair 2.4%.
For COc1ccc(C(=O)Nc2cc(C)on2)cc1OC the results were FLuc modulator -6.1%, NPC1 promoter act -2.6%, ELG1 genotox 16.0%, Rab9 prom act 1.8% and ELG1 DNA repair 17.9%.
Cc1ccc(-n2c(SCC(N)=O)nc3c(oc4ccccc43)c2=O)cc1C was read as FLuc modulator -1.0% and SMN2 splice up 6.6%.
Screening COc1ccc(-c2noc(C)c2-c2ccc3ccccc3n2)c(O)c1 returned FLuc modulator 1.1%, NPC1 promoter act 3.1%, SMN2 splice up -37.5%, ELG1 genotox -4.8%, Rab9 prom act 3.8% and ELG1 DNA repair inconclusive.
For COc1ccc(NC(=O)CC2C(=O)N(c3ccccc3)C(=O)N2CCc2sccc2C)cc1 (stereo not drawn) the results were FLuc modulator -14.5% and SMN2 splice up 13.8%.
For COc1ccc(NC(=O)c2oc3ccccc3c2NC(=O)c2cc3ccccc3o2)cc1 the results were FLuc modulator inconclusive and SMN2 splice up -5.0%.
For COc1ccc(N/C=C/C(=O)c2ccc3c(c2)OCO3)cc1OC the results were FLuc modulator 2.69µM*, NPC1 promoter act 28.0%, SMN2 splice up 17.3%, ELG1 genotox inconclusive, Rab9 prom act inconclusive and ELG1 DNA repair inconclusive.
Screening Cc1cc2ncc(-c3cccs3)nc2cc1C returned FLuc modulator 0.338µM*, NPC1 promoter act 0.891µM*, ELG1 genotox inconclusive, Rab9 prom act 3.98µM* and ELG1 DNA repair inconclusive.
C/C=C/c1ccc(OCCOc2cc(C=O)ccc2OC)c(OC)c1 was read as FLuc modulator 13.5µM*, NPC1 promoter act 12.1%, SMN2 splice up 15.8µM*, ELG1 genotox 14.9%, Rab9 prom act 8.4% and ELG1 DNA repair inconclusive.
`COc1ccc(N2Cc3ccc(C(=O)N/N=C\c4ccc(O)cc4O)cc3C2)cc1` gave FLuc modulator 15.1µM*, NPC1 promoter act inconclusive, ELG1 genotox 10.6%, Rab9 prom act inconclusive and ELG1 DNA repair inconclusive.
Screening CN(C)c1ccc(NC(N)=S)cc1 returned FLuc modulator 3.9%, NPC1 promoter act 1.6%, SMN2 splice up inconclusive, ELG1 genotox -0.2%, Rab9 prom act -5.6% and ELG1 DNA repair 2.7%.
`CN(Cc1cccc(-n2cccn2)c1)C(=O)CCc1nnc(C2CCCCC2)o1` gave FLuc modulator 16.9µM*, NPC1 promoter act 11.5%, ELG1 genotox 10.1%, Rab9 prom act inconclusive and ELG1 DNA repair inconclusive.
Clc1cccc(-c2nc3nc4ccccc4nc3n2Cc2ccccc2)c1 was read as FLuc modulator -4.7%, NPC1 promoter act -2.2%, SMN2 splice up -12.2%, ELG1 genotox 0.0%, Rab9 prom act -7.5% and ELG1 DNA repair inconclusive.
For CCN(CC)S(=O)(=O)c1cccc(C(=O)N/N=C(\C)c2cccs2)c1 the results were FLuc modulator 10.7µM*, NPC1 promoter act 3.55µM*, SMN2 splice up 11.2µM*, ELG1 genotox inconclusive, Rab9 prom act 3.16µM* and ELG1 DNA repair inconclusive.
